From PubChem
PNC assembly inh: inhibitors of perinucleolar compartment assembly | PC3M PTB-GFP, PNC prevalence imaging, 16 h; hits give low values | activity change (PNC), negative = inhibition, % at 10 µM | hit rate 3.1% among 140,000;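 active means readout at or below -70, meaning at least 70% loss of cells showing the perinucleolar compartment, a nuclear body marking cancer cells; inconclusive means readout between -30 and a set limit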
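PC3M cells stably expressing PTB-GFP, 750–1000 cells/well, treated 16 h at 37 °C with compound (23 nl of library stock), in duplicate. After paraformaldehyde fixation and Hoechst stain, imaged at 20x; PNC prevalence scored by image analysis.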
ALDH1A1 block: inhibitors of human aldehyde dehydrogenase 1A1 | P00352 | Purified ALDH1A1, NADH fluorescence, propionaldehyde substrate | Potency, µM (top dose mostly 75.3 µM), hits mostly inhibitors | hit rate 7.3% among 220,000 | AID 1030
Target sequence (P00352 whole entry, looked up): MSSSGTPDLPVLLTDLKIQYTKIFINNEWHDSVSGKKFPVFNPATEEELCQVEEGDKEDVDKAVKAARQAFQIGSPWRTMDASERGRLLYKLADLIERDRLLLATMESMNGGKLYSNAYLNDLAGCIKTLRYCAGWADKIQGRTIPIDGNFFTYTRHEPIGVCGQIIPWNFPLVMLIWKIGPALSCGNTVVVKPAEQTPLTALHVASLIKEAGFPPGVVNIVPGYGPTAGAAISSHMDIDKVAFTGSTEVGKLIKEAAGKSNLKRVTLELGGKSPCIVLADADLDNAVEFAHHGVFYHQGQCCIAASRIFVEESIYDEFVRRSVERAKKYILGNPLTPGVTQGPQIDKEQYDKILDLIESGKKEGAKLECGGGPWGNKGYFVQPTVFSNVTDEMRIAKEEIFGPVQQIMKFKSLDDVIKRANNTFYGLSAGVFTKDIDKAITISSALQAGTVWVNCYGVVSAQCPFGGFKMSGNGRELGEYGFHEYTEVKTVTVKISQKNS
HPGD block: inhibitors of human 15-hydroxyprostaglandin dehydrogenase (HPGD); P15428; purified HPGD, NADH fluorescence kinetic, PGE2 substrate; Potency, µM, most hits filed as inhibitors; hit rate 4.3% among 150,000; AID 894
Target sequence (P15428 whole entry, looked up): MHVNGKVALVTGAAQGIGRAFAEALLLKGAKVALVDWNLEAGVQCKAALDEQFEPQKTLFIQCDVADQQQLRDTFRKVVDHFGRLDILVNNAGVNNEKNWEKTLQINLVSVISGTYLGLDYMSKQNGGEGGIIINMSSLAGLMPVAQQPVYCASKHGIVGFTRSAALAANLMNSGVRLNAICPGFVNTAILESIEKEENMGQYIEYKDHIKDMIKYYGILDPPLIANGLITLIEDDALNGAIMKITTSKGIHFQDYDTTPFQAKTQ
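NADH formation kinetics: reaction with 30 uM PGE2 and 1 mM NAD+ (final), 20 nM enzyme, Tris-HCl pH 8 with Tween 20, after 15 min compound preincubation at room temperature. Fluorescence change, last versus first of five reads.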
Of the large screens only hits and unclear results are named; the others gave an inactive call. Compounds with a hit are over-represented: about 11% of the library has one in this group of screens. Unless noted, the call rests on the fitted dose curve; in most records, active means well fitted inhibition curve with a large enough effect (not every such curve was filed as active); inconclusive means small, poorly fitted or top-dose-only effect, or another doubt; inactive means no such curve, though single readings can be large or run the other way.

CCOc1ccccc1NC(=O)CN1C(=O)C(C)SC(C)C1=O (stereo unspecified)	none (no result: PNC assembly inh, HPGD block)
CC1CCc2nn(CC(=O)NCCCN3CCOCC3)cc2C1 (stereo unspecified)	none
O=C(NCCc1ccccc1)Nc1ccc2c(c1)OCO2	none (no result: PNC assembly inh, HPGD block)
c1ccc2c(c1)-c1nc3ccccc3cc1[C@H]2N1CCOCC1	none (no result: PNC assembly inh)
CCCC(C(=O)NC1CCCC1)N(Cc1ccc2c(c1)OCO2)C(=O)c1snc(C(N)=O)c1N (stereo unspecified)	ALDH1A1 block 13µM
N#CC(C#N)=C1c2cc(S(N)(=O)=O)ccc2-c2ccc(S(N)(=O)=O)cc21	ALDH1A1 block 7.9µM (no result: PNC assembly inh, HPGD block)
CCOC(=O)c1c(NC(=O)C(Sc2ccccc2)c2ccccc2)sc(C(=O)N(C)C)c1C (stereo unspecified)	PNC assembly inh inconclusive
CCOc1cc(/C=C2/C(=O)N(c3ccccc3)N=C2C)ccc1OC(=O)c1cccs1	ALDH1A1 block inconclusive, HPGD block 20µM
O=S(=O)(CCn1cccc1)CCn1cccc1	PNC assembly inh -100
COc1ccccc1NC(C)C(=O)N/N=C/c1ccccc1OCc1cccc(Br)c1 (stereo unspecified)	none
Cc1nc(Nc2ccc(C(=O)O)cc2)sc1-c1ccccc1	none (no result: PNC assembly inh, HPGD block)
Cc1cc(Cl)ccc1NC(=S)Nc1ccccn1	none
Cc1cccc(-c2nc3ccccc3c(=O)n2NC(=S)N(C)C)c1	ALDH1A1 block 8.91µM, HPGD block 15.8µM
CCC1(C(=O)c2ccc(Cl)cc2)C2c3ccccc3OC(=O)C21C(=O)Nc1ccccc1 (stereo unspecified)	none
COc1ccc(NS(=O)(=O)c2ccc(N3CCCC3)c(NC(=S)Nc3cccc(C)c3C)c2)cc1	PNC assembly inh inconclusive, ALDH1A1 block 8.91µM, HPGD block 12.6µM
Clc1cccc(OCCN2CCOCC2)c1	none
NNC(=O)c1nc[nH]c1C(=O)Nc1ccccc1[N+](=O)[O-]	ALDH1A1 block 0.79µM (no result: PNC assembly inh, HPGD block)
O=C(Cc1ccc([N+](=O)[O-])cc1)Nc1cc(C(F)(F)F)cc(C(F)(F)F)c1	none (no result: PNC assembly inh, HPGD block)
COc1ccc(CN2C3CCCC2CC(NC(=O)Nc2ccccc2)C3)cc1 (stereo unspecified)	none
Cc1ccc2cccc(NC3OC(=O)c4ccccc43)c2n1 (stereo unspecified)	PNC assembly inh inconclusive
Cc1c(C(=O)N2CCOCC2)sc(NC(=O)c2ccc3c(c2)OCO3)c1C#N	HPGD block inconclusive
CCOC(=O)N1CCC(NC(=O)C2CCCN(c3nc4ccccc4o3)C2)CC1 (stereo unspecified)	none
O=C1CC(N2CCN(c3ccc(F)cc3)CC2)C(=O)N1c1ccc2c(c1)OCO2 (stereo unspecified)	ALDH1A1 block 18.9µM (no result: PNC assembly inh, HPGD block)
O=C(CSc1nnc(SCc2ccc(Cl)cc2)s1)N/N=C/c1c[nH]c2ccccc12	PNC assembly inh -83
CC1CCCN(C(=O)C2CCN(S(=O)(=O)c3cccc4cccnc34)CC2)C1 (stereo unspecified)	ALDH1A1 block inconclusive, HPGD block 14.1µM
COc1ccc(C(=O)N2CCN(C3CCN(Cc4ccccc4)CC3)CC2)cc1OC	ALDH1A1 block inconclusive
Oc1ccc(C2Nc3cccc4cccc(c34)N2)c(O)c1	ALDH1A1 block inconclusive, HPGD block inconclusive
O=C(CSc1cn(Cc2ccccc2)c2ccccc12)NCc1ccc(F)cc1	ALDH1A1 block 7.94µM
Cc1cccc(C)c1NC(=O)COc1ccc2c(C)c(Cc3ccccc3)c(=O)oc2c1C	PNC assembly inh inconclusive, ALDH1A1 block inconclusive
COc1cc(/C=C2\SC(=N)N(c3ccc(F)cc3)C2=O)ccc1O	none (no result: PNC assembly inh, HPGD block)
CC1Cc2cc(-c3csc(NC(=O)Cc4cccs4)n3)ccc2N1S(C)(=O)=O (stereo unspecified)	PNC assembly inh -125, ALDH1A1 block inconclusive
O=[N+]([O-])c1ccccc1S(=O)(=O)NC1CCCC1	none (no result: PNC assembly inh, HPGD block)
Cc1ccc(C)n1-c1ccc(N2CCOCC2)c(Br)c1	none
CC(=O)c1ccc(NC(=O)Nc2ccc(NS(=O)(=O)c3ccc(C)cc3)cc2)cc1	ALDH1A1 block inconclusive (no result: HPGD block)
CCC(=O)N1CCc2cc(S(=O)(=O)NC(Cc3ccccc3)C(=O)NC3CCCCC3)ccc21 (stereo unspecified)	none
O=C(/C=C/c1ccco1)NC(=S)Nc1ccccc1N1CCOCC1	PNC assembly inh -109, ALDH1A1 block inconclusive
CCN(CC)C(=O)c1sc(NC(=O)c2cccnc2)c(C(=O)OC)c1C	ALDH1A1 block inconclusive, HPGD block 20µM
CCN(CC)CCNC(=O)Cc1nn(Cc2ccccc2)c(=O)c2ccccc12	none (no result: PNC assembly inh, HPGD block)
O=C(c1cnn2c(C(F)F)cc(C3CC3)nc12)N1CCCC1	none
O=C(NC(=S)NNC(=O)[C@H]1C[C@@H]1c1ccccc1)c1cccc(F)c1	ALDH1A1 block 22.4µM (no result: PNC assembly inh, HPGD block)
Cc1ccc(N=Cc2cc(Cc3ccccc3Cl)cc([N+](=O)[O-])c2O)c(O)c1	ALDH1A1 block 11µM (no result: PNC assembly inh, HPGD block)
CC(C)OC(=O)C1C2C=CC3(CN(Cc4cccs4)C(=O)C13)O2 (stereo unspecified)	PNC assembly inh inconclusive
COC(=O)CCN(C(=O)c1cccc(OC(C)=O)c1)c1ccccn1	none
Cc1ccnc(SCc2cc(=O)c(OC(=O)c3cc([N+](=O)[O-])ccc3Cl)co2)n1	HPGD block inconclusive
CCNC(=O)c1cc2ccccc2o1	none
O=[N+]([O-])c1ccc(Nc2nc(Cl)nc(NCCO)n2)cc1	none (no result: PNC assembly inh, HPGD block)
N#CC1=C(N)Oc2cc3ccccc3cc2C1c1cccnc1 (stereo unspecified)	PNC assembly inh -90, ALDH1A1 block 14µM, HPGD block 28µM
O=C(NCc1ccccc1)C(c1ccncc1)N(C(=O)c1csnn1)C1CC1 (stereo unspecified)	none
CCOC(=O)C1CCCN(CCC(=O)Nc2ccccc2)C1 (stereo unspecified)	none
CC1CC(C)CN(CCCNC(=O)Cc2c(C(=O)O)[nH]c3ccccc23)C1 (stereo unspecified)	ALDH1A1 block inconclusive
CCOC(=O)/C(C#N)=C/c1cc(C)n(-c2ccccc2)c1C	ALDH1A1 block 11µM
COc1ccc2nc3sc(C(=O)NCc4cccs4)c(N)c3cc2c1	ALDH1A1 block 4µM, HPGD block inconclusive
O=c1c(-c2cc(F)cc(F)c2)nc2cnc(Oc3ccccc3)nc2n1C1CC1	ALDH1A1 block inconclusive (no result: PNC assembly inh)
O=C(N/N=C/c1cccc(OC(=O)N2CCOCC2)c1)c1cccs1	none
COc1ccccc1-c1cncnc1Nc1ccc(F)cc1	none (no result: PNC assembly inh)
COC(=O)C1=C(C(=O)OC)[C@@H]2N(C)c3ccccc3[C@@]23C[C@@H](C(=O)OC)N(C(=O)c2ccc(Br)cc2)C3=N1	none (no result: PNC assembly inh)
NC(=O)c1ccsc1NC(=O)c1ccc(S(=O)(=O)N2CCCc3ccccc32)cc1	HPGD block inconclusive
Cc1nnc(SCc2ccc3c(c2)OCO3)s1	ALDH1A1 block inconclusive, HPGD block inconclusive
CN1CCN(C(=S)c2ccc(OCC(=O)Nc3cccc(C(F)(F)F)c3)cc2)CC1	none
CC(=O)[C@@H]1[C@@H]2C(=O)N(c3ccc(F)c(Cl)c3)C(=O)[C@@H]2C2c3ccccc3C=CN21 (stereo partly specified)	ALDH1A1 block 25µM, HPGD block 22µM
CCCOc1ccc2ccccc2c1/C=N/n1cnnc1	none
Cc1ccc(NC(=O)C(Nc2cccc(C)c2)c2ccccc2)cc1 (stereo unspecified)	ALDH1A1 block 28.2µM
O=C1c2ccccc2-c2onc3ccc(Oc4ccccc4)c1c23	none
Cc1cc(C)cc(N(CC(=O)NCCSCc2ccccc2)S(C)(=O)=O)c1	none (no result: PNC assembly inh, HPGD block)
Cc1cc(C)c(C#N)c(Sc2nnnn2-c2ccccc2)n1	ALDH1A1 block inconclusive
COc1ccc(-c2noc(CCCC(=O)NCCc3ccccc3)n2)cc1OC	PNC assembly inh inconclusive, HPGD block inconclusive
CCN(CC)S(=O)(=O)c1ccc2c(c1)c(=O)c(C(=O)NCc1cccs1)cn2C	ALDH1A1 block 11µM
Cc1ccc(Cl)cc1NC(=O)Cn1cccc1	none
COCCn1c(COc2cccc(OC)c2)nnc1SCC(=O)N1CCOCC1	none
O=c1c(CCc2ccccc2)nc2cnc(Nc3ccccc3)nc2n1Cc1cccs1	none (no result: PNC assembly inh)
CCC(C)c1ccc(NC(=O)CSc2nncn2N)cc1 (stereo unspecified)	ALDH1A1 block inconclusive
Cc1ccc(NC(=O)c2ccc3c(c2)OCCO3)cc1S(=O)(=O)Nc1cccc(Cl)c1	HPGD block inconclusive
COC(=O)C1=C(C)NC(=S)N(C(C)=O)C1c1ccccc1 (stereo unspecified)	ALDH1A1 block 25µM
